# Test results from PubChem BioAssay (NCI).
# The panel holds about 79,000 compounds, 15% with a hit somewhere; the sample as a whole holds those more often. Calls of active or inactive are those of the source. Rule as the data show it: active = growth inhibition above about 70%; inactive = the rest.
# Assay: NCI Yeast Anticancer Drug Screen. Data for the sgs1 mgt1 strain (AID 161);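 also: 0% = growth of cultures given vehicle only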
# Conditions: S. cerevisiae sgs1 mgt1 strain, at 5.0 µM (retest, dose inferred, filed as 0.5), stronger effect = higher value
# In short: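 Inhibition of yeast growth, normalised to vehicle-treated controls, is reported for a strain bearing genetic alterations in DNA damage repair.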
row,SMILES,growth inhibition
1,CCCCCCCCCCCCCCCC1=NCCN1C,29% (inactive)
2,C=CCNC(=O)c1ccccc1C(=O)O,0% (inactive)
3,O=C(Nc1ccc(Cl)cc1Cl)OC(Cn1cncn1)c1ccc(Cl)cc1Cl (configuration not stated),77% (active)
4,CC1=C(C)CC2C(=O)C(C(O)CC(C)C)=CC(=O)C2C1 (configuration not stated),-5% (inactive)
5,BrCc1ccccc1C[P+](c1ccccc1)(c1ccccc1)c1ccccc1,54% (inactive)
6,Cc1cn(C(C#N)=C(C#N)C#N)c2ccccc12,-8% (inactive)
7,O=C1OCCCOC(=O)c2cc(ccc2O)OCC#CC#CCOc2ccc(O)c1c2,-1% (inactive)
8,O=[N+]([O-])c1cc2ccc(O)cc2c2ccccc12,10% (inactive)
9,COc1cc2c(oc(=O)c3cc(C)cc(OC)c32)c2c(C3OC(C)C(O)C(C)(O)C3O)ccc(O)c12 (configuration not stated),79% (active)
10,Oc1c(Cl)cc(Cl)c(Cc2c(Cl)cc(Cl)c(O)c2Cl)c1Cl,98% (active)
11,N#CI1OC(C(F)(F)F)(C(F)(F)F)c2ccccc21,72% (active)
12,c1ccc2c(c1)[nH]c1c[n+]3c(c[n+]12)[nH]c1ccccc13,10% (inactive)
13,CC1Cc2cc(O)c(O)cc2-c2cc(O)c(O)cc2CC1C (configuration not stated),-9% (inactive)
14,COc1ccc(C2c3cc4c(cc3OC(C)(O)C2C)OCO4)cc1 (configuration not stated),8% (inactive)
15,Cc1ccc(C2(O)CC(c3ccc([N+](=O)[O-])o3)=NN2C(=O)COc2ccc(Cl)cc2)cc1 (configuration not stated),39% (inactive)
16,CCO[Si](CC)(OCC)OCC,4% (inactive)
17,C/C=C(/CCC1NCCC2c3ccccc3NC12)[Si](C)(C)C (configuration not stated),-2% (inactive)
